# HCMV inh – inhibitors of human cytomegalovirus; HFF cells, HCMV-luciferase reporter, 72 h; hits give low values; activity change, negative = inhibition, % at 57.5 µM; 4.5% of 410,000 active; in the data active = activity change below about -60%; inconclusive = no clear call, values can overlap the other calls; inactive = above about -39%
#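 Luciferase read-out from HCMV-luciferase-infected HFFs (MOI 1 PFU/cell) 72 h post infection at 37C; compounds added after 16 h cell attachment; activity normalized between buffer-only basal and Salinomycin (10uM) inhibitor controls.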
# HCV inh – blocks hepatitis C virus. Potency, µM (titrated, usually from 41.8 µM), inactives show at the top dose activity change, negative = inhibition, usual class: inhibitors. Huh7.5.1 HCVcc-Cre infection, luciferase reporter, 44 h. AID 651820. 3.4% of 340,000 active; note: potency is the fitted concentration of half-maximal effect
#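 Antiviral activity was scored by luciferase reporter output from cells infected with HCVcc-Cre (~0.5 moi) in presence of compound, 44 h infection period, cells seeded 1,000/well 4 h prior.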
# Pf growth 48h – inhibits P. falciparum growth in the first generation, 48 h; 5.9% of 310,000 active; P. falciparum luciferase growth in erythrocytes, 48 h; Potency, µM (doses to about 28.7 µM), inactives show at the highest dose activity change, negative = inhibition, usual class: inhibitors; note: potency is the fitted concentration of half-maximal effect
#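 Luciferase-expressing P. falciparum in infected erythrocytes (2% hematocrit, 0.1% parasitemia final) in RPMI 1640/0.5% Albumax were exposed to compound for 48 hours at 37 C, 5% CO2; growth read as luminescence.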
# Pf growth 96h – P. falciparum growth inhibition at 96 hours. 6.9% of 320,000 active. Potency, µM (top dose mostly 28.7 µM), for inactives: top-dose activity change, negative = inhibition, actives largely listed as inhibitors. AID 504834. P. falciparum luciferase reporter growth, 96 h; note: potency is the fitted concentration of half-maximal effect
#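 Luminescence readout: decreased luciferase signal marks inhibited growth of reporter-expressing P. falciparum in infected red cells (2% hematocrit, 0.05% parasitemia final), exposed to compound two generations (96 h, 37 C, 5% CO2).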
# Active calls of the source: *; ? = inconclusive; . = not tested or not shown. Hits are enriched below; roughly 13% of the tested compounds scored in any of these assays. Unless noted, calls come from the whole dose curve; as a rule, active = well fitted inhibition curve with a large enough effect; inconclusive = small, poorly fitted or top-dose-only effect, or another doubt; inactive = no such curve, though single readings can be large or run the other way. % is set by controls: 0 for no effect and ±100 for the full control effect.
SMILES,HCMV inh,HCV inh,Pf growth 48h,Pf growth 96h
COc1cc(/C=C2\SC(=Nc3ccccc3)N(Cc3ccco3)C2=O)ccc1OC(C)C(=O)O (configuration not stated),-31.2,?,?,?
Oc1ccccc1Nc1nc(NCc2ccccc2)c2ccccc2n1,?,11.2µM*,0.329µM*,59.6%
CCCCN(CC)C(=S)Nc1ccc2nc(N3CCN(C)CC3)cc(C)c2c1,-72.2*,?,?,8.9%
Cc1ccc(-c2cc(C(=O)Nc3ccncc3)c3ccccc3n2)cc1,7.0,5.9%,1.65µM*,1.47µM*
O=S1(=O)N=C(N/N=C/C=C/c2ccccc2)c2ccccc21,?,0.2%,?,13.1µM*
Cc1ccc2c(c1)c1c(c(=O)n(-c3cccc(Cl)c3)c(=O)n1CC(=O)NCC1CCCO1)n2C (configuration not stated),3.6,.,.,.
Cn1cc(/C=N/n2cnc3scc(-c4ccc(Cl)cc4)c3c2=O)c2ccccc21,?,5.62µM*,14.8%,?
Cc1cc(C(=O)CSc2nnc(-c3ccco3)o2)c(C)n1C,-16.1,11.2µM*,.,.
CC(C)CCNC(=O)c1ccc(Cn2c(SCC(=O)NC(C)C)nc3ccccc3c2=O)cc1,7.3,.,.,.
COc1ccc2c3c(n(C)c2c1)[C@@H](CO)N(Cc1cc(F)ccc1F)CC31CN(C(C)=O)C1,-35.9,.,.,.
OCC1CCCN(Cc2cn(Cc3ccccc3)nc2-c2cc3ccccc3o2)C1 (configuration not stated),2.7,-10.9%,14.7µM*,-20.8%
Cc1cc2nc(Sc3c([N+](=O)[O-])nc(C)n3Cc3ccccc3)[nH]c2cc1C,12.1,-12.3%,10.4µM*,?
CC(C)CCC1(CCNC(C)c2cccs2)CCOC(C)(C)C1 (configuration not stated),17.4,-19.6%,?,13.1µM*
CCOc1cc(/C=C/c2nc3cc(C)c(C)cc3s2)ccc1OCC(=O)N1CCOCC1,-20.6,-5.6%,?,10.4µM*
Cc1c(CCCl)c(Cl)n2c(nc3ccccc32)c1C#N,-98.7*,?,.,.
COc1ccccc1CNC(=O)CN(c1ccc(C)cc1)S(=O)(=O)c1c(C)nn(C)c1C,-29.4,-2.3%,?,4.15µM*
O=C(COc1ccc(Br)cc1Cl)Nc1ncn[nH]1,51.6,.,.,.
COc1ccc(N(CCCN2C(=O)c3cccc4cccc(c34)C2=O)C(=O)c2cccc(OC)c2)cc1,-12.1,11.2µM*,?,?
N=c1c2ccccc2nnn1-c1cccc(C(F)(F)F)c1,-60.6*,17.7%,13.1µM*,?
CCN(CC)C(=O)c1sc2c(c1C)c(=O)n(CCc1ccccc1)c(=O)n2Cc1cc(C)ccc1C,11.3,.,.,.
Cc1cc(C)c2nc(N(CCCN(C)C)C(=O)C3=COCCO3)sc2c1,-2.4,31.6µM*,11.7µM*,?
CCOC(=O)N1CCN(c2ccc3nnnn3n2)CC1,-10.0,1.2%,.,2.08µM*
COc1ccccc1C1CCN(Cc2ccc(Cl)c(Cl)c2)CC1,16.0,?,.,?
CN(Cc1ccccc1)c1ncnc2ccc(Br)cc12,.,?,?,59.3%
Cc1ccc(C)c(NC(=O)CCN2CCC(C)CC2)c1,3.1,3.1%,9.8%,5.22µM*
SMILES,HCMV inh,HCV inh,Pf growth 48h,Pf growth 96h
COc1ccc(OC)c(C2CC(=O)N3CN(c4cccc(Cl)c4C)CSC3=C2C#N)c1 (configuration not stated),-11.2,-6.5%,.,2.6%
CC(=O)c1cc(-c2ccccc2)n(CCC(=O)Nc2nc3c(C)cccc3s2)c1C,0.0,.,.,.
CC(C)c1ccccc1-n1c(SCC(=O)N2CCc3ccccc3C2)nc2ccccc2c1=O,-95.2*,10µM*,1.47µM*,5.86µM*
Cc1ccc(S(=O)(=O)c2cn(CC(=O)Nc3ccc4c(c3)OCO4)c3ccccc3c2=O)cc1C,11.7,.,.,.
CC(=O)N(/N=C1\Sc2ccccc2C1=O)c1ccccc1C,0.6,?,24.9%,6.9%
Cc1cc(-c2ccc(C)c(S(=O)(=O)NCCCN3CCN(c4ccccc4F)CC3)c2)on1,0.0,?,?,4.65µM*

# Bioassay records from PubChem.
